Experiment in all cases: Cytotoxic Profiling of Annotated Libraries Using Quantitative High-Throughput Screening (AID 1296008); note: nearly all actives have a fitted effect of over 60% in size
Holding throughout (conditions): Five cell lines viability, CellTiter-Glo ATP luminescence, 48-72 h; max response: stronger effect = lower value
(ATP-based viability assays read luminescence as a measure of living cells.)

The subject of test [1] is CRL-7250. In a few lines: (§1)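 Cytotoxicity was measured as CellTiter-Glo ATP luminescence, read after 10 min at room temperature. Compound treatment of the cells lasted 48 or 72 hr at 37 degrees Celsius in a qHTS format.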
Test [2] relates to HEK293. The essentials:
as §1

Test [3] deals with HaCat. In a few lines: as §1
Test [4] deals with KB-3-1. The essentials:
as §1

Test [5] deals with NIH3T3. In a few lines: as §1

Max response, outcome and Potency data for nine compounds are collected here from PubChem BioAssay (NCATS).

Inconclusive results are not listed. A number with no mark means an inactive call. Calls of active or inactive are those of the source. Calls come from the whole dose curve; as a rule, active = well fitted inhibition curve with a large enough effect; inconclusive = small, poorly fitted or top-dose-only effect; inactive = flat fitted curve, though single readings scatter.
% is set by controls: 0 for no effect and ±100 for the full control effect; potency is the fitted concentration of half-maximal effect.

`OCCCc1ccccc1`: the max response was -10.6% in test [1], -4.71% in test [2], -3% in test [3] and -4.85% in test [4]. In addition, the compound was called inactive in test [5].
For `CC(=O)Oc1ccc(C2(c3ccc(OC(C)=O)cc3)Oc3ccccc3NC2=O)cc1`, the values for the Potency in test [1] and in test [2] were 8.41 µM (active) and 7.5 µM (active), respectively.
With `C[C@@H](O[C@H]1OCCN(Cc2n[nH]c(=O)[nH]2)[C@H]1c1ccc(F)cc1)c1cc(C(F)(F)F)cc(C(F)(F)F)c1`, the max response in test [1] is 4.27%.
As to `C[N+](C)(CCOc1ccccc1)Cc1cccs1`, the max response in test [1] was -3.68%; in test [2], -16.4%; in test [3] it was 2.51%; in test [4], -7.87%; in test [5], -2.33%.
For `CC(C)C(C)(C)C(C)(C)C(C)(C)S`, in that order: -4.15%, -4.55%, 4.37%, -15.8% and -4.3%.
As to `CC(=O)OCC(=O)Nc1cc(C#N)cc(NC(=O)COC(C)=O)c1Cl`, the outcome in test [1] and in test [4] was inactive. For the same compound, the results for the max response in test [2], in test [3] and in test [5] were -14.4%, 0.636% and -0.147%, respectively.
As to `CCOC(=O)c1ccc(O)c(O)c1`, the results for the max response in test [1] and in test [3] were 2.32% and -0.432%, respectively. In addition, the outcome in test [2] was inactive.
For `CCCCC(CC)COC(=O)c1ccccc1C(=O)O` (stereo unspecified), the max response in test [1] is -9.5%; in test [3] it was -1.62%; in test [4] it was -15.1%; in test [5] it was -2.08%. Also, in test [2], the compound was classed as inactive.
In the case of `CC1(C)S[C@@H]2[C@H](NC(=O)C(c3ccccc3)S(=O)(=O)O)C(=O)N2[C@H]1C(=O)O` (stereo partly specified), the max response was 1.53% in test [1]; -0.254% in test [2]; -6.19% in test [3]; -0.526% in test [4]; 2.04% in test [5].
